Screening data as filed in PubChem BioAssay.
TRHR agonist: qHTS for Small Molecule Agonists and Allosteric Enhancers of Human TRH Receptor: Primary Screen for Agonists; Thyrotropin-releasing hormone receptor (Homo sapiens), P34981; TRHR cells, calcium flux fluo-8, FDSS agonist mode; activation, % at 2 µM; actives 0.18% (n = 360,000); AID 493084, 2011; further: 0% is about no effect
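TRHR-expressing cells, plated overnight in medium with 10% serum, were loaded with fluo-8 calcium dye at room temperature. After a 10 s baseline, library compound was pin-added and calcium release was recorded kinetically (ex 480/em 530) as agonist response.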
D1 agonist: Allosteric Agonists of the Human D1 Dopamine Receptor: qHTS. D(1A) dopamine receptor (Homo sapiens), P21728. HEK293 T-REx D1 cells, calcium flux, agonist mode. activation, % at 2 µM. actives 1% (n = 360,000). AID 504660, 2011; further: 0% is about no effect
Target sequence (P21728 whole entry, looked up): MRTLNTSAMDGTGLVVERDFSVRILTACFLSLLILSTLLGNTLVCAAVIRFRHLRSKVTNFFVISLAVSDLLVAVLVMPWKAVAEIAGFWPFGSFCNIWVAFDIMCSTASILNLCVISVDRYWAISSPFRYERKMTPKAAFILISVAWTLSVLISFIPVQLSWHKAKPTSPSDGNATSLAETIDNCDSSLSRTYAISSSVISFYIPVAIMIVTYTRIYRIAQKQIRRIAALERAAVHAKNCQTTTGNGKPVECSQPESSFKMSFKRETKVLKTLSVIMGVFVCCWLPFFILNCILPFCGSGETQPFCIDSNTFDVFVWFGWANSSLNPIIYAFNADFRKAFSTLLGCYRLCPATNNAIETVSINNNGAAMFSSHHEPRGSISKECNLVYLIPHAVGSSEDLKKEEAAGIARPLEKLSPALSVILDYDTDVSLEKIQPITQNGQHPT
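Agonism was scored from calcium flux recorded over 180 s (1 read/s) after pintool compound addition, following a 10-cycle baseline. Cells were inducible force-coupled HEK293 TREx D1, plated overnight at 30 C and loaded with no-wash calcium dye.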
Epigenetic reg: Quantitative High-Throughput Screen for Regulators of Epigenetic Control | actives 0.2% (n = 280,000) | murine LDR cells, GFP reporter derepression, 30 h | Potency, µM (top dose mostly 53.9 µM), for the others: top-dose GFP activation, usual class: activators; active means well fitted activation curve with a large enough effect; further: potency means the concentration at half of the fitted maximal effect; % of control where 0% means no effect; nearly all actives have a fitted effect of over 60% in size
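Murine LDR cells bearing a silenced CMV-driven GFP reporter were exposed to compound for 30 h at 37 C. After PBS washes, GFP-positive cells (20-120 um objects) counted by laser-scanning microplate cytometry.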
TRHR PAM: qHTS for Small Molecule Agonists and Allosteric Enhancers of Human TRH Receptor: Primary Screen for Enhancers | TRHR cells, fluo-8 calcium fluorescence, EC20 TRH enhancement | enhancement, % at 2 µM | actives 0.66% (n = 360,000) | AID 493056, 2011; in the data active means enhancement above about 30%; further: 0% is about no effect
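TRHR-expressing cells loaded with fluo-8 calcium dye were read kinetically (ex 480/em 530) during compound addition, then stimulated with an EC20 of TRH (10 nM final). Enhancement of the Gq-mediated intracellular calcium response was scored.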
D1 antag: Antagonist of Human D 1 Dopamine Receptor: qHTS; activity change, negative = inhibition, % at 10 µM; D(1A) dopamine receptor (Homo sapiens), P21728; actives 3.2% (n = 360,000); AID 504652, 2011; HEK293 TREx D1 cells, calcium flux, dopamine EC80; hits give low values; in the data active means activity change below about -30%; further: on the % scale 0 is the no-effect control and ±100 the full control effect
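Tetracycline-induced HEK293 Trex D1 cells, force-coupled to calcium, dye-loaded; compounds added and read 180 s, then EC80 dopamine added and calcium flux tracked kinetically another 180 s.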
D1 PAM: Potentiators of Human D1 Dopamine Receptor: qHTS; HEK293 TREx D1 cells, calcium flux, dopamine EC20 potentiation; potentiation, % at 10 µM; actives 0.036% (n = 360,000); in the data active means potentiation above about 30%; further: 0% is about no effect
An asterisk follows results filed as active; ? = inconclusive; . = not tested or not shown. This is a sample that favours compounds with a hit; in the whole collection about 4.6% have one here. Unless noted, no stated cut-off is given here; in the data, active means activation above about 30%; inactive means the rest.

SMILES	TRHR agonist	D1 agonist	Epigenetic reg	TRHR PAM	D1 antag	D1 PAM
CC(C)N=C(NC#N)SCc1ccccc1	-0.8	1.9	-1.5%	-2.9	-46.5*	-3.8
CCCCCC(O)(CCN1CCCCC1)c1ccc(OCC)cc1 (centres undefined)	-0.2	35.4*	-1.2%	6.2	-1.9	-0.6
O=C(CN1C(=O)C2(SCC(=O)N2c2cccc(Cl)c2)c2ccccc21)NCc1ccccc1 (centres undefined)	5.0	5.5	-1.3%	-14.3	-5.7	0.6
Cc1cc(NCc2ccccc2)nc2ccccc12	9.3	34.3*	-0.3%	-7.5	-66.2*	-21.7
CC(C)C(C(=O)OCC(=O)c1cccc([N+](=O)[O-])c1)N1C(=O)[C@@H]2[C@H]3CC[C@H](C3)[C@@H]2C1=O (some centres undefined)	0.1	1.7	4.2%	-4.2	-32.8*	1.9
O=C(O)CCCN1C(=O)/C(=C\c2ccc(-c3nc4ccccc4s3)o2)SC1=S	6.7	34.7*	0.7%	-5.4	80.1	5.9
COc1cccc(C(=O)Nc2c(C(=O)c3ccc(F)cc3)oc3ccccc23)c1	0.5	1.0	4.7%	6.4	-5.3	-5.9
CCc1ccc2occ(CC(=O)Nc3ccccc3C(F)(F)F)c2c1	-1.1	21.8	-1.9%	6.6	10.5	-2.0
COCC(C)n1c(C)cc(C(=O)COC(=O)c2oc3ccccc3c2C)c1C (centres undefined)	0.2	3.0	-0.9%	1.8	5.1	-0.4
O=C(NCCc1ccccc1)C(=O)NCC(c1cccnc1)N1CCN(c2ccccc2F)CC1 (centres undefined)	-0.1	1.1	0.0%	-5.2	5.0	-0.9
Clc1cccc(-n2ncc3c(NC4CCCCC4)ncnc32)c1	0.0	-1.3	-1.2%	3.3	37.9	0.1
CCCCCCCCCCCCCCCC(=O)O[C@H](CC(=O)O)C[N+](C)(C)C	.	.	0.8%	.	.	.
CCOC(=O)c1cnc2c(-c3ccccc3)cnn2c1N	0.0	1.7	1.8%	-8.4	-26.8	-1.6
O=C(Nc1cccc(-n2cccn2)c1)C1CCCN(Cc2ccccc2F)C1 (centres undefined)	-0.7	5.8	.	-1.6	-36.4*	-8.3
COc1ccc(C)cc1NC(=O)c1cc(S(=O)(=O)N2CCCCC2)c[nH]1	-0.1	-0.3	2.8%	-0.2	-4.6	-4.8
Cc1cc(/C=N/Nc2nc(N3CCOCC3)nc(N3CCOCC3)n2)c(C)n1-c1ccccc1	-0.5	2.2	4.2%	32.2*	4.6	-1.9
COc1ccc(-c2noc(CN(C(=O)COc3cc(C)c(Br)c(C)c3)C(C)C)n2)cc1	-0.8	18.9	-1.1%	5.0	-10.7	0.8
Cc1cc(C)c2c(=O)cc(C(=O)Nc3sc4c(c3C(=O)NCc3ccccc3)CCCC4)oc2c1	0.8	-1.5	-1.0%	20.0	-86.2*	3.4
COc1cccc(/C=N/Nc2ncnc3c2[nH]c2ccc(C)cc23)c1OC	0.0	2.8	-1.0%	-9.7	-34.0*	-7.4
COc1ccc(OC)c(C2=C[N+](=O)C(C)(C)C(C)(C)N2[O-])c1	0.0	4.5	-1.0%	7.8	-11.7	54.0*
COc1ccc(Cn2cc3c(-c4ccc(F)cc4)nnc-3c3cc(OC)c(OC)cc32)cc1	-0.1	19.9	?	19.5	64.7	1.7
O=C(C1CC1)N1CCc2cc(Br)cc(S(=O)(=O)NCc3ccco3)c21	-0.1	1.1	1.6%	3.5	-31.2*	3.7
CCC1=NN2C(=N)/C(=C/c3cc(C)n(Cc4ccccc4)c3C)C(=O)N=C2S1	0.3	65.7*	-0.3%	2.3	-51.3*	-10.9
COc1cc2[nH]c(=S)n(C3CC3)c(=O)c2cc1OC	0.4	3.0	-0.4%	2.1	-30.5*	-0.5
NC(Cc1cc(I)c(Oc2cc(I)c(O)c(I)c2)c(I)c1)C(=O)O (centres undefined)	.	.	5.3%	.	.	.
